# From PubChem BioAssay (EPA / NIEHS)
# Several values for one entry are separate records, joined by “and”; a condition that tells them apart may be missing. Equal entries are not always repeated. Records with an inconclusive call do not appear. The source holds several records for some structures; these can differ, active in one and inactive in another. Activity calls are given as the source filed them. The calls were made as follows, unless noted: active = hit-call score of the fitted dose curve at least 0.9, where 1 is the maximum; inconclusive = response in the unintended direction; inactive = score below 0.9.
# What was measured:
# [1] = read-out: Cytochrome P450 2C19 (Homo sapiens) (UniProt P33261); test: CLD_CYP2C19_48hr: CellzDirect (CLD) Gene Expression Assay for xenobiotic metabolism (CYP2C19) at 48 hours (AID 2283700);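 also: fitted upward so actives raise CYP2C19 mRNA above the 0.2% DMSO vehicle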
# Method in brief: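 CYP2C19 mRNA induction read by chemiluminescent quantitative nuclease protection assay after 48 h, with fresh compound added daily for two days to cultured human liver hepatocytes. Activity fitted upward against 0.2% DMSO vehicle.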
# [2] = read-out: Broad substrate specificity ATP-binding cassette transporter ABCG2 (Homo sapiens) (UniProt Q9UNQ0); test: CLD_ABCG2_48hr: CellzDirect (CLD) Gene Expression Assay for ABC Transporter (ABCG2) at 48 hours (AID 2283704);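 as to AC50: potency for induction of ABCG2 mRNA above the DMSO baseline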
# Method in brief: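 ABCG2 transcript measured at 48 h by quantitative nuclease protection (chemiluminescent) and fitted for increase relative to 0.2% DMSO. Hepatocyte cultures from separate donors got fresh compound daily over two days; morphology annotated cytotoxicity.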
# [3] = read-out: xenobiotic metabolism (CYP1A1), CYP1A1 (gene 1543); test: CLD_CYP1A1_48hr: CellzDirect (CLD) Gene Expression Assay for xenobiotic metabolism (CYP1A1) at 48 hours (AID 2283705)
# Method in brief: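 CYP1A1 transcript measured by quantitative nuclease protection (chemiluminescent) 48 h after two daily treatments of human hepatocyte cultures, versus 0.2% DMSO. Morphology-based cytotoxicity flags accompany data; two donor preparations used.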
# [4] = read-out: glucuronosyltransferase (UGT1A1), UGT1A1 (gene 54658); test: CLD_UGT1A1_48hr: CellzDirect (CLD) Gene Expression Assay for glucuronosyltransferase (UGT1A1) at 48 hours (AID 2283709);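 also: actives increase expression relative to DMSO so potency refers to induction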
# Method in brief: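 Quantitative nuclease protection assay (chemiluminescent) for UGT1A1 mRNA at 48 h in human hepatocyte cultures from two donors, redosed daily with fresh solutions. Induction fitted relative to 0.2% DMSO; phase-contrast morphology annotated cytotoxicity.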
# [5] = read-out: glucuronosyltransferase (UGT1A1), UGT1A1 (gene 54658); test: CLD_UGT1A1_24hr: CellzDirect (CLD) Gene Expression Assay for glucuronosyltransferase (UGT1A1) at 24 hours (AID 2283696)
# Method in brief: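 UGT1A1 transcript induction was measured by quantitative nuclease protection assay (chemiluminescence) in human hepatocyte cultures 24 h after daily fresh dosing, with 0.2% DMSO as vehicle and baseline.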
# [6] = read-out: Cytochrome P450 2B6 (Homo sapiens) (UniProt P20813); test: CLD_CYP2B6_48hr: CellzDirect (CLD) Gene Expression Assay for xenobiotic metabolism (CYP2B6) at 48 hours (AID 2283699);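 also: actives raise transcript level above DMSO so potency reflects induction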
# Method in brief: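 CYP2B6 transcript induction, read by quantitative nuclease protection (S1 digestion, chemiluminescent detection) 48 h after dosing, is fitted upward against 0.2% DMSO. Cultured human liver primary cells, two donor preparations, received fresh chemical daily over multiple concentrations.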
# [7] = read-out: Cytochrome P450 2C9 (Homo sapiens) (UniProt P11712); test: CLD_CYP2C9_48hr: CellzDirect (CLD) Gene Expression Assay for xenobiotic metabolism (CYP2C9) at 48 hours (AID 2283701; active = hit-call score of the fitted dose curve at least 0.9, where 1 is the maximum; inactive = score below 0.9)
# Method in brief: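 mRNA level measured by quantitative nuclease protection (S1 digestion, chemiluminescent detection) in lysates of human primary hepatocytes exposed 48 h with daily re-dosing. Induction fitted positively versus 0.2% DMSO; morphology-based cytotoxicity flagged yes/no.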
# [8] = read-out: ABC Transporter (ABCB1), ABCB1 (gene 5243); test: CLD_ABCB1_48hr: CellzDirect (CLD) Gene Expression Assay for ABC Transporter (ABCB1) at 48 hours (AID 2283695)
# Method in brief: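 ABCB1 mRNA was measured by quantitative nuclease protection assay (chemiluminescence) 48 h after dosing. Human hepatocyte cultures from two separate donors received fresh dosing solutions daily for two days, with 0.2% DMSO as vehicle. Positive-direction fit against DMSO.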
# [9] = read-out: xenobiotic metabolism (CYP1A2), CYP1A2 (gene 1544); test: CLD_CYP1A2_48hr: CellzDirect (CLD) Gene Expression Assay for xenobiotic metabolism (CYP1A2) at 48 hours (AID 2283703)
# Method in brief: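 Cytotoxicity was flagged yes/no from morphology, while CYP1A2 transcript induction was detected by qNPA chemiluminescence after a 48-hour exposure. Human primary hepatocyte cultures from separate donors received fresh dosing solutions daily over two days, with 0.2% DMSO as vehicle and baseline.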
# [10] = read-out: alkyl and aryl transferase (GSTA2), GSTA2 (gene 2939); test: CLD_GSTA2_48hr: CellzDirect (CLD) Gene Expression Assay for alkyl and aryl transferase (GSTA2) at 48 hours (AID 2283708);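 also: active means mRNA induction above DMSO vehicle baseline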
# Method in brief: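 GSTA2 mRNA quantified by qNPA chemiluminescence in human primary hepatocyte lysates after 48 h of daily fresh chemical dosing. Increases fitted against 0.2% DMSO vehicle baseline; cytotoxicity from morphology annotated yes/no.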
# Sequence of Broad substrate specificity ATP-binding cassette transporter ABCG2 (Homo sapiens) (Q9UNQ0 whole entry, looked up): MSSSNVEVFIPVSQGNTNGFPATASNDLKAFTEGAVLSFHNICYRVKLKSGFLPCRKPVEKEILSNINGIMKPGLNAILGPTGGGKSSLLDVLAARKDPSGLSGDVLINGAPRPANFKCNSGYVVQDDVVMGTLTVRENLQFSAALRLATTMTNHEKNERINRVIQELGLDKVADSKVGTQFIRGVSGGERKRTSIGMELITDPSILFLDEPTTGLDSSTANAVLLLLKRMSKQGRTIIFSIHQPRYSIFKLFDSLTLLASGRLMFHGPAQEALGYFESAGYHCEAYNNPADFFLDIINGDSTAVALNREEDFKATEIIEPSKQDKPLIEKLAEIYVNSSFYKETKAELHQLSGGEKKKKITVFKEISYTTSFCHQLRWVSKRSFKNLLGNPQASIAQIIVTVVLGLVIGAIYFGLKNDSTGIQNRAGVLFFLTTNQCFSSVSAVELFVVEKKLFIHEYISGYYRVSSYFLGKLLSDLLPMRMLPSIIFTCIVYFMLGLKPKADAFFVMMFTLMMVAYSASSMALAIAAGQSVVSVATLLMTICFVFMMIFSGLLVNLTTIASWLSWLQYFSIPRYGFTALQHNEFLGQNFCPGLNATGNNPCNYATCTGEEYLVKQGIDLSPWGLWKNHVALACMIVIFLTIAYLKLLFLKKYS
# Sequence of Cytochrome P450 2C19 (Homo sapiens) (P33261 whole entry, looked up): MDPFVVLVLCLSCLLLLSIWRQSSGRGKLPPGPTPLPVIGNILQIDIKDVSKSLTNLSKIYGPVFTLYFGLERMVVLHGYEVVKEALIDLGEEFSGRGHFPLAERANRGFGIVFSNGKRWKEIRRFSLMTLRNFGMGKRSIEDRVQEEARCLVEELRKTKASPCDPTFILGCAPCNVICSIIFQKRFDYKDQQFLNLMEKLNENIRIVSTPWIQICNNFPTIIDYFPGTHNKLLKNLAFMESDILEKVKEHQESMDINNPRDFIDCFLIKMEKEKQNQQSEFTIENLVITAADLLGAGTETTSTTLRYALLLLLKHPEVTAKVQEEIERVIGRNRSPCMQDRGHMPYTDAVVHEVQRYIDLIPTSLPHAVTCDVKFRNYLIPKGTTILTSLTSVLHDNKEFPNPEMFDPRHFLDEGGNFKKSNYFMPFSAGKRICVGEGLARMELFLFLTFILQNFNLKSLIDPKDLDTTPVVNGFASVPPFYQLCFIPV
structure (smiles),measurement,setting,value
COC(=O)C=C(C)OP(=O)(OC)OC,outcome,[1],inactive
same,outcome,[2],inactive
same,outcome,[3],inactive
same,outcome,[4],inactive
CO/C=C(/C(=O)OC)c1ccccc1Oc1cc(Oc2ccccc2C#N)ncn1,outcome,[5],inactive
same,AC50,[6],2.46 µM (active)
same,outcome,[7],inactive
same,outcome,[2],inactive
same,outcome,[4],inactive
COC(=O)C(C)Oc1ccc(Oc2ccc(Cl)cc2Cl)cc1 (centres undefined),outcome,[1],inactive
same,outcome,[7],inactive
same,outcome,[2],inactive
same,outcome,[3],inactive
same,AC50,[4],20 µM (active)
same,outcome,[4],inactive
COc1nc(C)nc(NC(=O)NS(=O)(=O)c2ccccc2Cl)n1,outcome,[1],inactive
same,outcome,[7],inactive
same,outcome,[2],inactive
same,outcome,[3],inactive
same,outcome,[4],inactive
CCCCNC(=O)OCC#CI,outcome,[1],inactive
same,outcome,[2],inactive
same,outcome,[3],inactive
CC(C)Oc1cc(-n2nc(C(C)(C)C)oc2=O)c(Cl)cc1Cl,AC50,[6],2.67 µM (active)
same,outcome,[7],inactive
same,outcome,[2],inactive
same,AC50,[3],4.01 µM (active)
same,outcome,[4],inactive
CCNc1nc(Cl)nc(NC(C)C)n1,outcome,[8],inactive
same,AC50,[6],3.97 µM (active)
same,outcome,[7],inactive
same,AC50,[3],20 µM (active)
same,AC50,[4],9.63 µM (active)
COc1nc(NC(C)C)nc(NC(C)C)n1,outcome,[1],inactive
same,outcome,[7],inactive
same,AC50,[3],4.52 µM (active)
same,outcome,[4],inactive
COc1nc(C)nc(NC(=O)NS(=O)(=O)c2ccccc2CCC(F)(F)F)n1,AC50,[6],2.5 µM (active) and 990 nM (active) and 836 nM (active)
same,outcome,[7],inactive
same,outcome,[2],inactive
same,outcome,[3],inactive
same,outcome,[4],inactive
CCON=C(CC)C1=C(O)CC(c2c(C)cc(C)cc2C)CC1=O (centres undefined),outcome,[1],inactive
same,outcome,[7],inactive
same,outcome,[4],inactive
N#CC(CCc1ccc(Cl)cc1)(Cn1cncn1)c1ccccc1 (centres undefined),outcome,[1],inactive
same,AC50,[9],2.3 µM (active)
same,outcome,[2],inactive
same,AC50,[3],2.53 µM (active)
same,outcome,[10],inactive
same,outcome,[4],inactive
CCOC(=O)C(Cl)Cc1cc(-n2nc(C)n(C(F)F)c2=O)c(F)cc1Cl (centres undefined),outcome,[1],inactive
same,outcome,[7],inactive
same,outcome,[3],inactive
same,outcome,[4],inactive
CCOC(=O)CC(SP(=S)(OC)OC)C(=O)OCC (centres undefined),outcome,[5],inactive
same,outcome,[2],inactive
same,outcome,[4],inactive
Cc1cc(Cl)ccc1OCC(=O)O,outcome,[1],inactive
same,outcome,[7],inactive
same,outcome,[2],inactive
same,outcome,[4],inactive
N#Cc1nn(-c2c(Cl)cc(C(F)(F)F)cc2Cl)c(N)c1S(=O)C(F)(F)F (centres undefined),outcome,[5],inactive
same,AC50,[2],31.6 µM (active)
same,outcome,[3],inactive
same,outcome,[4],inactive
C=CCC1=C(C)[C@@H](OC(=O)[C@@H]2[C@@H](C=C(C)C)C2(C)C)CC1=O,outcome,[1],inactive
same,outcome,[7],inactive
same,outcome,[2],inactive
same,AC50,[4],7.38 µM (active)
CCCCC(CC)COC(=O)c1ccccc1C(=O)OCC(CC)CCCC (centres undefined),outcome,[1],inactive
same,outcome,[9],inactive
same,outcome,[2],inactive
same,outcome,[3],inactive
same,outcome,[4],inactive
N#Cc1cc(Br)c(O)c(Br)c1,outcome,[5],inactive
same,outcome,[2],inactive
same,outcome,[3],inactive
same,outcome,[4],inactive
OC(c1ccc(Cl)cc1)(c1cncnc1)c1ccccc1Cl (centres undefined),AC50,[6],0.483 µM (active)
same,AC50,[2],33.4 µM (active)
same,outcome,[3],inactive
same,outcome,[4],inactive
COP(N)(=O)SC (centres undefined),outcome,[1],inactive
same,outcome,[7],inactive
same,outcome,[2],inactive
same,outcome,[4],inactive
O=C(O)c1nc(Cl)ccc1Cl,outcome,[1],inactive
same,outcome,[7],inactive
same,AC50,[9],7.28 µM (active)
same,outcome,[2],inactive
same,AC50,[3],4.17 µM (active)
same,outcome,[4],inactive
CCCCOC(=O)c1ccccc1C(=O)OCCCC,outcome,[6],inactive
same,outcome,[1],inactive
same,outcome,[7],inactive
same,outcome,[2],inactive
same,outcome,[3],inactive
same,outcome,[4],inactive
CC(C)(C)c1ccc(CSc2cnn(C(C)(C)C)c(=O)c2Cl)cc1,outcome,[1],inactive
same,outcome,[7],inactive
same,outcome,[2],inactive
same,outcome,[3],inactive
same,outcome,[4],inactive
COc1cnc(OC)n2nc(NS(=O)(=O)c3c(OCC(F)F)cccc3C(F)(F)F)nc12,outcome,[8],inactive
same,outcome,[1],inactive
same,outcome,[7],inactive
same,outcome,[3],inactive
same,outcome,[4],inactive
Cc1c(F)c(F)c(COC(=O)C2C(/C=C(\Cl)C(F)(F)F)C2(C)C)c(F)c1F (centres undefined),AC50,[6],4.39 µM (active)
same,outcome,[2],inactive
same,AC50,[3],20 µM (active)
same,outcome,[4],inactive
COc1ccc(C(c2ccc(OC)cc2)C(Cl)(Cl)Cl)cc1,AC50,[5],20 µM (active)
same,outcome,[1],inactive
same,outcome,[7],inactive
same,AC50,[3],20 µM (active)
same,AC50,[4],8.36 µM (active)
COP(=S)(OC)Oc1nc(Cl)c(Cl)cc1Cl,outcome,[10],inactive
